# Reference: PubChem BioAssay AID686979 (National Center for Advancing Translational Sciences (NCATS), 2013)
# In all, about 420,000 compounds went through this assay and about 50,000 (12%) were called active. Another 26% or so got no clear call; they are omitted. Many of the other results were omitted from the sample, so actives are more common in it than they were. Values without a mark were called inactive. Calls come from the whole dose curve; as a rule, active = well fitted inhibition curve with a large enough effect; inconclusive = small, poorly fitted or top-dose-only effect; inactive = flat fitted curve, though single readings scatter.
# Assay: qHTS for Inhibitors of human tyrosyl-DNA phosphodiesterase 1 (TDP1): qHTS in cells in presence of CPT; note: nearly all actives have a fitted effect of over 55% in size
# Details: chicken DT40 Tdp1-/-;hTDP1 cells + 20 nM CPT, ATP luminescence, 48 h; series mostly up to 46.2 µM; activity change, negative = growth inhibition: at the top concentration
# How it was run: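 Chicken DT40 Tdp1-/- cells complemented with human TDP1, 400 cells/well, exposed to compounds plus 20 nM camptothecin for at least 48 h at 37 C; viability read as ATP content by CellTiter-Glo luminescence.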
# % is set by controls: 0 for no effect and ±100 for the full control effect; potency is the fitted concentration of half-maximal effect.
Compound,"activity change, negative = growth inhibition",Potency
Cc1ccccc1C(=O)N1CCN(c2ccc(NC(=O)c3cccs3)cc2)CC1,–,18.4 µM (active)
O=C(OCc1cc(=O)n2nc(C3CC3)sc2n1)c1ccccc1Cl,-26.1%,–
COc1ccc(/C=N/NC(=O)CNC(=O)c2ccc(S(=O)(=O)N3CCCC3)cc2)c(OC)c1,-12.7%,–
COc1ccccc1S(=O)(=O)NCc1ccc(C(=O)N(C)Cc2ccc(F)cc2)cc1,–,20.6 µM (active)
COc1ccc(NC(=S)NC2CCS(=O)(=O)C2)cc1 (centres undefined),1.76%,–
CCCCNC(=O)CCn1nc(-c2ccc(Cl)cc2)ccc1=O,23.4%,–
CCN(Cc1ccccc1)S(=O)(=O)c1cc(C(=O)O)ccc1OC,2.08%,–
CC(OC(=O)c1cc2ccccc2[nH]1)C(=O)N(C)c1ccccc1 (centres undefined),-28.6%,–
Cc1csc(NC(=S)Nc2cccc(Cl)c2)n1,–,1.64 µM (active)
Cc1[nH]c2c(C(=O)NCC3Cc4cccc(-c5cccnc5)c4O3)cccc2c1C (centres undefined),-3.45% [at 9.04 µM],–
CCc1noc(C)c1C(=O)N1CCCC(N2CCN(c3ccc(F)cc3)CC2)C1 (centres undefined),-15.5%,–
CN(C)c1nc(=Nc2cccc(Cl)c2)ss1,–,0.206 µM (active)
Cc1cc(NC(=O)CC(C)C)cc(-c2nc3ncccc3o2)c1O,-22.1%,–
C=CCN1C(=NC(=O)COc2ccccc2)SC2CS(=O)(=O)CC21 (centres undefined),-2.8%,–
COc1cccc(C(=O)Nc2ccc3nc4n(c(=O)c3c2)CCCCC4)c1,–,20.6 µM (active)
COc1ccc(N2CCN(c3cc(C)nc4nncn34)CC2)cc1,–,13 µM (active)
CC1=NOC(=O)/C1=C\c1ccccc1,-5.28%,–
CCOC(=O)c1cnc2c(c(C)nn2CC)c1Cl,5.09%,–
O=C(NC1CCCC1)C(c1ccco1)N(C(=O)c1ccco1)c1ccc(F)cc1 (centres undefined),1.1%,–
CN(C(=O)COC(=O)c1cc(=O)[nH]c2ccccc12)C1CCCCC1,-1.93%,–
N#Cc1nc(-c2ccc(OCc3ccccc3)cc2)oc1NCCCN1CCOCC1,–,20.6 µM (active)
Cn1c(N)c(C(=O)COC(=O)C23CC4CC(CC(C4)C2)C3)c(=O)n(C)c1=O,-23.7%,–
COc1ccc(CC(=O)N2CC(=O)Nc3ccc(Br)cc3C2c2ccc(F)cc2)cc1OC (centres undefined),–,16.4 µM (active)
COc1ccc(Nc2ncnc3sc(-c4ccccc4)cc23)c(OC)c1,-21.8%,–
O=C(O)c1c(NC(=O)N2CCCC2)sc2c1CCCC2,-4.88%,–

Compound,"activity change, negative = growth inhibition",Potency
Cc1cc(-c2n[nH]c(=S)n2/N=C/c2ccco2)n[nH]1,1.05%,–
COc1cc(C(=O)N2CCC(c3ccncc3)CC2)cc(OC)c1OC,-4.5%,–
CSc1ncnc2c1ncn2CCCNCC(C)c1ccccc1 (centres undefined),1.45%,–
O=C(Nc1c2c(nn1-c1ccccc1)CS(=O)(=O)C2)C1CCCC1,-6.01%,–
CC(=O)Nc1ccc(NC(=O)CSc2nnc(C3CC3)n2-c2ccccc2)cc1,-16.4%,–
COCCNC(=S)N1CCN(C)CC1,2.15%,–
Cc1ccc(C)c(NC(=O)CSc2nc3c(oc4ccccc43)c(=O)n2-c2ccccc2)c1,–,14.6 µM (active)
COc1cc(C(F)(F)F)nc2c(Br)c(C(C)(C)C)nn12,-7.92%,–
O=C(Cc1ccc([N+](=O)[O-])cc1)NCCc1ccc2c(c1)OCO2,-24.6%,–
COc1ccccc1-n1ccnc(SCC(=O)NC2CCCCC2)c1=O,-22.8%,–
O=C(O)c1ccccc1C(=O)Nc1nc(-c2ccccc2)cs1,1.16%,–
CCOCCc1nn2c(=O)cc(CSCC(=O)Nc3cccc(C)c3C)nc2s1,-13.4%,–
CCC(=O)Nc1ccccc1N1CCN(S(C)(=O)=O)CC1,-17.6%,–
Nc1ncnc2c1ncn2[C@@H]1O[C@H](CNS(=O)(=O)c2ccc(-c3ccno3)s2)[C@@H](O)[C@H]1O,-29.6%,–
Cc1ccc(-c2cc(C(=O)NN)n[nH]2)o1,-2.74%,–
Cc1ccc(C(=O)CSc2nnc(Cn3nnc4ccccc43)n2C)cc1,-21%,–
COc1ccc(-n2c(CNC(=O)c3cc(C(F)(F)F)ccc3Cl)nnc2SC)cc1,21.6%,–
COc1cccc(N2CCN(S(=O)(=O)c3ccc4c(c3)CCCN4C(C)=O)CC2)c1,-26.4%,–
CC(Oc1ccc(Cl)cc1)C(=O)Nc1ncccn1 (centres undefined),-7.6%,–
CCOC(=O)c1c(C)[nH]c(C(=O)OCC(=O)N2CCCC2=O)c1C,-0.234%,–
COc1cc(C(=O)N2CCN(C(=O)COc3cccc(C)c3)CC2)cc(OC)c1OC,10.3%,–
Cc1ccc(NC(=O)CSc2nnc(CNC(=O)c3ccccc3F)o2)cc1Cl,-18%,–
CCn1cc(S(=O)(=O)c2cccc(C)c2)c(=O)c2cc(F)c(N3CCN(C)CC3)cc21,-15.2%,–
O=C(C[C@H]1CC[C@@H](NC(=O)c2ccncc2)[C@@H](CO)O1)NCC1CC1,17.7%,–
CCOCCOCCC(C(=O)O)P(=O)(c1ccccc1)c1ccccc1 (centres undefined),-9.55%,–

Compound,"activity change, negative = growth inhibition",Potency
Cc1nnc(SCC(=O)NCCOc2ccc(Cl)cc2)n1-c1ccccc1,5.23%,–
CCc1nc2nc(C)c(NS(=O)(=O)c3ccc4c(c3)CCCC4)c(=O)n2[nH]1,-0.594%,–
Cc1ccc(-c2nc(-c3ccncc3)no2)c(C)c1,-6.9%,–
C/C(CCc1ccccc1)=N\NC(=O)c1ccc(CN2CCOCC2)cc1,-2.29%,–
O=C(CN1CCC(NC(=O)Nc2ccccc2)CC1)Nc1cccc([N+](=O)[O-])c1,6.65%,–
CC1Cc2[nH][nH]c(=O)c2C(C2CC2)O1 (centres undefined),-8.46%,–
COc1cc(C=O)c(Br)cc1OCC(=O)NCc1ccccc1,-6%,–
O=C(Cc1ccccc1)Nc1ccc(NC(=O)c2cccnc2)cc1,-28%,–
O=C(NCCS(=O)(=O)NCc1ccc(Cl)cc1)c1ccccc1,-3.08%,–
COc1cc(S(=O)(=O)N2CCN(C(=O)C3CC3)CC2)ccc1NC(C)=O,-6.15%,–
CC(C)[C@H](NC(=O)OCc1ccccc1)C(=O)OCc1ccccc1,5.67%,–
O=c1[nH]c(CSc2ncc(-c3ccc(F)cc3)n2Cc2ccco2)nc2ccccc12,–,18.4 µM (active)
Cc1ccc(-c2nc3c(cnn3-c3ccccc3)c(=O)o2)cc1,-22.2%,–
O=C(NCc1ccc2c(c1)OCO2)c1sccc1Br,13%,–
Cc1c(C)n(Cc2ccc(Cl)cc2)c2ccc(C(=O)NCCc3ccc(S(N)(=O)=O)cc3)cc12,–,18.4 µM (active)
COc1ccc(CCN2CC(C(=O)NCCN3CCNC3=O)CCC2=O)cc1 (centres undefined),2.06%,–
CC(=O)N1CCN(C(=O)c2cc(-c3ccc(Cl)s3)nc3ccccc23)CC1,-7.3%,–
O=C(NCc1cccnc1)c1cc(S(=O)(=O)N2CCOCC2)c(Cl)cc1Cl,4.04%,–
CCOC(=O)c1sc(C)c2c1NC(C)(c1cccc3ccccc13)NC2=O (centres undefined),–,25.9 µM (active)
C/C=C/c1ccc(OCC(=O)OCC(=O)Nc2c(C)nn(-c3ccccc3)c2C)c(OC)c1,-0.721%,–
Cc1c(NS(=O)(=O)c2cc(C(=O)NCCc3ccc(F)cc3)cc(Cl)c2Cl)c(=O)n(-c2ccccc2)n1C,-26%,–
CCCCCc1ccc(-c2ccc(C(=O)O)cc2)nc1,-17.7%,–
CCCCNC(=O)N(O)C1N(/N=C/c2ccc(N(C)C)cc2)C(=S)SC1(C)C (centres undefined),9.36%,–
O=S(=O)(ON(c1ccccc1)S(=O)(=O)c1ccccc1)c1ccccc1,3.88%,–
Cc1cccc(CC2(O)C(=O)Nc3ccccc32)n1 (centres undefined),-19.8%,–

Compound,"activity change, negative = growth inhibition",Potency
S=C(NCc1ccco1)Nc1ccc2c(c1)OCCO2,-11.7%,–
Cc1cc(C)n2nc(C(=O)N3CCN(Cc4ccc5c(c4)OCO5)CC3)nc2n1,2.69%,–
CC(C)(C)c1ccccc1NC(=O)CN1C(=O)NC2(CCCC2)C1=O,-1.6%,–
Fc1ccccc1/C=N/n1c(-c2cccnc2)n[nH]c1=S,5.67%,–
Cc1cc(S(=O)(=O)NC2CCCC2)ccc1-n1cnnn1,-15.2%,–
Cc1ccc2c(c1)C1CN(C)CCC1N2C(=O)c1ccccc1NS(=O)(=O)c1ccc(F)cc1C (centres undefined),-11.4%,–
COc1ccc(NS(=O)(=O)c2ccc(NC(C)=O)cc2)cc1OC,–,9.2 µM (active)
CCOc1cc(NC(=O)c2ccco2)c(OCC)cc1NC(=O)COc1ccccc1,–,4.11 µM (active)
Oc1ccc(N=Cc2sc3ccccc3c2Cl)cc1,–,13 µM (active)
CCn1c(Cc2ccccc2)nnc1SCc1nc2ccccc2c(=O)[nH]1,-18.4%,–
Cc1nnc(OCC(=O)NCCC2=CCCCC2)c2ccccc12,3.47%,–
CCCCCCC(O)(CCN1CCCCC1)c1ccccc1 (centres undefined),6.69%,–
CC(C)OC(=O)CN1CCN(c2ccc(Cl)cc2)CC1,-10%,–
C=CC1=C(C(=O)O)N2C(=O)[C@@H](NC(=O)/C(=N\OCC(=O)O)c3csc(N)n3)[C@H]2SC1,-9.22%,–
COc1ccc(Oc2cn[nH]c2-c2ccc(OC)cc2O)cc1,–,25.9 µM (active)
O=C(CSCc1c(F)cccc1Cl)NCC1CCCO1 (centres undefined),-10.4%,–
COc1ccc(NS(=O)(=O)c2ccc(N3CCN(CCO)CC3)c([N+](=O)[O-])c2)cc1,–,9.2 µM (active)
O=C(COc1ccc([N+](=O)[O-])cc1Cl)Nc1ccc2[nH]c(=O)[nH]c2c1,-23%,–
CCCc1c(-c2ccccc2F)ncn1Cc1ccccc1OC,–,1.3 µM (active)
O=C(Nc1ccc(-c2csc(Nc3cccc(C(F)(F)F)c3)n2)cc1)c1cccc(C(F)(F)F)c1,–,9.2 µM (active)
O=C(/C=C/c1ccccc1)N/C(=C/c1ccccc1)C(=O)Nc1ccccc1O,-12.3%,–
COc1ccccc1C1C2=C(COC2=O)Nc2cc3c(cc21)OCO3 (centres undefined),-8.64%,–
CN(NC(=O)c1ccccc1F)c1nc(C(F)(F)F)nc2ccccc12,–,0.206 µM (active)
COc1cccc(C(O)Cc2nc3ccccc3n2C)c1OC (centres undefined),11.4%,–
